ABCB6 inh 2 – ABCB6 transporter inhibitors, primary screen, K562-ABCB6 cells, flow cytometry, MLPCN library; fluorescence ratio to DMSO, % at 10 µM; 360,000 compounds, 0.19% hits; K562-ABCB6 porphyrin accumulation, 1 h; active compounds read low; ATP-binding cassette sub-family B member 6 (Homo sapiens), Q9NP58;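 active = fluorescence ratio to DMSO below 75%, the collection mean minus 3 SD; inconclusive = too few cells collected in the well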;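 note: signal is porphyrin accumulated inside mitochondria; 100% equals median channel fluorescence of DMSO control wells; lower ratio means ABCB6 inhibition with less porphyrin fluorescence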
Vif inh – HIV Vif self-association inhibitors, primary screen, imaging, HEK293T, single point; inhibition, % at 7.49 µM; HEK293T cells, Vif self-association by quenched fluorescence, 24 h; 340,000 compounds, 0.35% hits; in the data active = inhibition above about 50%, passing the limit was not always enough; inconclusive = no clear call, values can overlap the other calls; inactive = below about 31%
Myeloid diff MLP – induction of myeloid progenitor differentiation, primary screen, cell-based, flow cytometry, MLPCN library; ER-HoxA9 myeloid progenitors, lysozyme-GFP differentiation; calls only at 10 µM; 360,000 compounds, 1% hits;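 active = normalized GFP-positive differentiation at or above the plate's own cutoff, the solvent-only control mean plus 3 SD; inconclusive = no clear call, values can overlap the other calls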;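 note: cells exposed to compound for four days before flow analysis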
RAD54 branch – inhibitors of human RAD54 branch migration, primary screen, biochemical, fluorescence, single point | DNA repair and recombination protein RAD54-like (Homo sapiens), Q92698 | RAD54 Holliday junction branch migration, FAM/BHQ fluorescence | inhibition, % at 10.4 µM | 360,000 compounds, 0.14% hits | AID 602329, 2012;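 active = mean normalized replicate activity at least 40 and at least half of replicates scoring 40 or more; inconclusive = only one of the two criteria met; inactive = mean below 40 and under half of replicates reaching 40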;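 note: 0% = median of neutral control wells and 100% = median of positive control wells; inhibitors cause a drop in the FAM fluorescence signal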
Target sequence (Q92698 whole entry, looked up): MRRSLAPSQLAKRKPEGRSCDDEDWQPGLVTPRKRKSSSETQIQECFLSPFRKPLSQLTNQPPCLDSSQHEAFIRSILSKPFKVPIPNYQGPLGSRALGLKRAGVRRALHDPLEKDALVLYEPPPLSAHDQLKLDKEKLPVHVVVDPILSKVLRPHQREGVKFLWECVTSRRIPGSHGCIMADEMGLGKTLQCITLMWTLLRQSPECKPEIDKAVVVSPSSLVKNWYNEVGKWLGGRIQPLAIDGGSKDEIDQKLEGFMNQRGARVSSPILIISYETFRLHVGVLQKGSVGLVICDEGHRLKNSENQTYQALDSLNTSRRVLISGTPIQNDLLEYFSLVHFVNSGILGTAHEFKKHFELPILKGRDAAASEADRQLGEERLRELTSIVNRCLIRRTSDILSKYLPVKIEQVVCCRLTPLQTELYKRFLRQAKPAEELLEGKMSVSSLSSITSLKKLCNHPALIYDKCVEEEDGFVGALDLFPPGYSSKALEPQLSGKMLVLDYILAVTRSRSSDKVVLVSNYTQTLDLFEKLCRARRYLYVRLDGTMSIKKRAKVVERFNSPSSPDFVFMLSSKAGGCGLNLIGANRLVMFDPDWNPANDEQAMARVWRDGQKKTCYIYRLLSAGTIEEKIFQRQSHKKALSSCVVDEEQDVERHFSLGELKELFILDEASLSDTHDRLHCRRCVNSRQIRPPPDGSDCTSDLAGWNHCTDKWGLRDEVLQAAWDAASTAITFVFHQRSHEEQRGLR
N-glyco inh – increase of ERlucT glycosylation luciferase signal, primary screen, N-linked glycosylation inhibitor project, D54 ERlucT cells, luminescence, set 2; D54 ERlucT glycosylation luciferase reporter, 24 h; percent of 100 nM tunicamycin response; reporter increase, % at 12.5 µM; 360,000 compounds, 0.23% hits;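 active = mean luciferase reporter signal, scaled so untreated is 0 and the glycosylation-blocking control 100, at or above a set limit in every replicate; inconclusive = mean reaches the limit but not every replicate does; inactive = mean below the limit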;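 note: luciferase carries N-glycosylation sites so blocking glycosylation raises the light; 0% = median of neutral control wells and 100% = median of 100 nM tunicamycin wells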
* marks the source's active call; other numbers are inactive results; i = inactive; ? = inconclusive; nt = not tested or not shown; + = active, no number. Sampled rows, rich in hits. Any-hit rate of the full collection: about 1.6%.

SMILES	ABCB6 inh 2	Vif inh	Myeloid diff MLP	RAD54 branch	N-glyco inh
O=C1Nc2ccc(Br)cc2C12NNc1ccccc1O2 (stereo unspecified)	892.0	nt	+	-1.7	1.9
CNS(=O)(=O)c1cccc(C(=O)Nc2cccnc2)c1	94.0	51.4*	i	2.5	-1.0
Cc1nnc2ccc(-c3ccc(NS(=O)(=O)c4ccc(Cl)s4)cc3)nn12	99.0	92.8*	i	-0.7	3.0
CCOC(=O)Cc1csc(SCC(=O)c2c(N)n(CC(C)C)c(=O)n(C)c2=O)n1	78.0	-6.2	i	-2.8	0.8
Cc1ccc2c(c1)N(C)/C(=C/c1cccc[n+]1CCO)S2	181.0	4.9	+	25.3	2.2
Cc1noc(C)c1S(=O)(=O)Nc1ccc2c(c1)C(=O)N([C@H](C)CO)C[C@H](C)[C@H](CN(C)S(=O)(=O)c1ccccc1)OCCCC[C@H](C)O2	nt	nt	nt	-3.9	nt
O=C(Nc1ccc2c3c(cccc13)CC2)c1ccc(Br)o1	131.0	1.7	i	7.5	1.9
CN=C1c2cc3cc(OC)ccc3n2CCN1C	101.0	17.0	+	9.0	-0.8
O=C(NCc1ccc2c(c1)OCO2)C1CCCN(S(=O)(=O)c2cccc3cccnc23)C1 (stereo unspecified)	107.0	3.0	+	1.8	1.3
CN(C)c1ccc(C(=N)Cc2ccc3ccccc3n2)cc1	263.0	0.5	+	nt	-4.8
CCN(CC(=O)Nc1ccccc1-c1ccccc1)Cc1nc2ccccc2c(=O)[nH]1	100.0	0.8	+	-6.8	21.5
Cc1ccc(S(=O)(=O)N(C)C[C@H]2Oc3cc(C#Cc4ccncc4)ccc3S(=O)(=O)N([C@@H](C)CO)C[C@H]2C)cc1	nt	nt	nt	-2.2	nt
CCCc1nnc(NC(=O)CCS(=O)(=O)Cc2ccccc2)s1	96.0	0.4	?	-6.0	-8.0
c1cc(CNc2ccc3c(c2)OCO3)ccn1	105.0	3.2	i	2.4	3.9
CC(=O)Nc1ccc(/C=C/C(=O)c2ccc3c(c2)OCCO3)cc1	96.0	55.5*	i	0.1	?
CCCOc1ccc(OC(=O)Cc2ccc(OC)c(S(=O)(=O)N3CCOCC3)c2)cc1	90.0	5.2	+	nt	0.8
CCCCNC(=O)CCCn1c(=O)[nH]c2ccc(Br)cc2c1=O	97.0	14.9	+	-4.4	1.0
CC(=O)Nc1cc2c3c(cccc3c1)-c1ccccc1-2	129.0	nt	+	nt	2.0
CCC(=O)N1C[C@H](C)[C@@H](OC)CN(C)C(=O)c2ccc(NC(=O)Nc3ccc(Cl)cc3)cc2OC[C@H]1C	nt	nt	nt	1.7	nt
Cc1cc(C(=O)Nc2cccc3c2O[C@@H](CN(C)S(=O)(=O)c2ccccc2)[C@H](C)CN([C@H](C)CO)C3=O)n(C)n1	nt	nt	nt	2.6	nt
C=CCn1c(Cc2ccc(OCC)cc2)nnc1SCC(N)=O	102.0	16.8	+	1.5	1.7
COc1ccc(NC(=O)Nc2ccc3c(c2)C(=O)N([C@@H](C)CO)C[C@H](C)[C@H](CN(C)S(=O)(=O)c2ccc(F)cc2)OCCCC[C@@H](C)O3)cc1	nt	nt	nt	-2.1	nt
O=C(O)C[C@H]1C[C@H]2c3cc(NC(=O)Nc4ccc(F)cc4)ccc3O[C@H]2[C@H](CO)O1	nt	nt	nt	1.5	nt
CC(=O)c1ccc(NC(=O)CCc2nnc3ccc(N4CCC5(CC4)OCCO5)nn23)cc1	97.0	-10.6	i	-2.8	2.5
CC(C)CC(=O)Nc1cc2c3c(c1)CCN3C(=O)CC2	100.0	-9.1	+	5.4	1.9
SMILES	ABCB6 inh 2	Vif inh	Myeloid diff MLP	RAD54 branch	N-glyco inh
Oc1ccc(C[C@H]2CNCCN2CCc2cccc(F)c2)cc1	97.0	-2.3	i	0.1	-1.3
Cc1cc(N2CCCC2)nc2ccc(NC(=S)NCCCN3CCC(C)CC3)cc12	99.0	-1.4	i	nt	1.1
CSc1nc2ccccc2cc1/C=C(\C#N)c1cccc(Cl)c1	169.0	62.8*	?	-1.5	17.4
O=C1CCCN1CCCNc1nc(NCc2ccccc2)nc2ccsc12	98.0	nt	i	-9.7	38.0*
O=C(Nc1ccc(Cn2cccn2)cc1)c1ccc(COc2cccc(Br)c2)cc1	91.0	-8.5	+	-2.7	-0.6
C[C@@H]1CCCCO[C@H](CN(C)S(=O)(=O)c2cccs2)[C@H](C)CN([C@@H](C)CO)C(=O)c2cc(NS(=O)(=O)c3cn(C)cn3)ccc2O1	nt	nt	nt	3.3	nt
CSc1nsc(/C=C/Nc2cccc(Cl)c2)c1C#N	125.0	-3.0	+	-16.7	4.6
O=C(O)c1cccc(S(=O)(=O)Nc2ccccc2C(=O)NCCc2ccccc2)c1	100.0	-5.3	+	-7.8	2.1
Cc1ccc(C)c(N2CCN(c3cnn(-c4nc5ccccc5s4)c(=O)c3Cl)CC2)c1	89.0	-2.1	i	1.4	113.7*
CCCNC(=O)C[C@@H]1C[C@H]2c3cc(NC(=O)Nc4ccc(F)cc4)ccc3O[C@H]2[C@H](CO)O1	nt	nt	nt	-2.4	nt
COc1ccc(-c2csc(NC(=O)CCS(=O)(=O)c3ccccc3)n2)c(OC)c1	93.0	9.0	+	nt	-4.8
CCOc1c(Br)cc(C2CC(=O)Nc3cc(OC)c(OC)cc32)cc1OC (stereo unspecified)	98.0	-5.3	i	-3.2	-0.4
COc1ccccc1C#Cc1cnc2c(c1)C(=O)N([C@H](C)CO)C[C@@H](C)[C@H](CN(C)C(=O)c1ccc3c(c1)OCO3)O2	nt	nt	nt	0.4	nt
COc1ccc([Si](C)(C)[C@H]2[C@H](CCn3cc(CCO)nn3)O[C@@]3(C(=O)N(C)c4c(Br)cc(C)cc43)[C@@H]2C)cc1	nt	nt	nt	-6.1	nt
CN1c2ccc(-c3ccc(F)cc3)cc2[C@@H]2[C@@H](CCN2C(=O)c2ccncc2)[C@@H]1CO	nt	nt	nt	9.2	nt
CCc1ccc(-c2cc(C(F)(F)F)n3nc(C(=O)Nc4c(C)nn(Cc5ccccc5Cl)c4C)cc3n2)s1	97.0	5.2	i	3.1	-5.9
Cc1cc(NC(=O)c2ccccc2)c(Cl)cc1N	101.0	116.4*	i	0.5	0.5
C[C@@H]1CN([C@@H](C)CO)S(=O)(=O)c2ccc(C3=CCCCC3)cc2O[C@H]1CN(C)C(=O)c1ccc(F)cc1	nt	nt	nt	-6.6	nt
COCCN(C(=O)CCC(=O)Nc1nccs1)C(C(=O)NC(C)(C)C)c1ccc(C)cc1 (stereo unspecified)	102.0	84.2*	i	7.5	0.8
Cn1cccc1Cc1nnc(SCC(=O)Nc2ccccc2F)n1CCc1ccccc1	100.0	7.3	+	-0.3	11.5
CN=Cc1nc(-c2ccccc2)oc1O	88.0	14.8	i	0.5	-2.5
C=CCN1C(=O)/C(=c2\sc3nc(=O)c(Cc4ccc(OC)c(OC)c4)nn3c2=O)c2ccccc21	11.0*	-3.7	i	-6.1	-0.6
COc1ccc(C2CC3(O)CC(C#N)(C(=O)N3)C2(C#N)C#N)cc1 (stereo unspecified)	102.0	-26.8	i	nt	0.8

Assay outcomes: PubChem BioAssay, several laboratories
